SMILES strings stand for the structures. pKd: −log10 of the molar value.
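Also: kd values determined as follow-up on hits from a single-replicate KINOMEscan panel screen.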

The assay deals with PDGFRB.
As usually defined, the pKd is −log10 of the Kd, conventionally taken in molar units. The low end stands for a high Kd, the high end for a low Kd. Turning to `Cc1cnc(N)c(/C=C/c2cncc(C(=O)NCCc3ccc(Cl)cc3Cl)c2)c1.Cl` [GSK190937], the pKd was 6.85.

In the case of `Cc1ccc(NC(=O)Nc2ccc(Cl)c(C(F)(F)F)c2)cc1-c1ccc(C(=O)Nc2ccncc2)cc1` [GSK1398470], the pKd is 6.57.

The compound `Cc1ccc(NC(=O)Nc2ccccc2F)cc1-c1ccc(C(=O)Nc2ccncc2)cc1` [GSK1398477] gave a pKd of 7.33.

With `COc1cccc(NC(=O)Nc2ccc(C)c(-c3ccc(C(=O)Nc4ccncc4)cc3)c2)c1` [GSK1398474], the pKd is 7.40.

Compound `Cc1ccc(NC(=O)Nc2ccc(Cl)cc2)cc1-c1ccc(C(=O)Nc2ccncc2)cc1` [GSK1398472] showed a pKd of 7.07.

Turning to `CS(=O)(=O)Cc1ccc(Nc2nccc(-c3c(-c4cccc(NC(=O)C5CCCCC5)c4)nn4ncccc34)n2)cc1` [GSK350559], the pKd was 7.13.

`Cc1ccc(NC(=O)Nc2ccccc2)cc1-c1ccc(C(=O)Nc2ccncc2)cc1` [GSK1398471]: the pKd was 7.55.

In turn, `Cc1ccc(NC(=O)c2ccc(Cl)cc2)cc1-c1ccc(C(=O)Nc2ccncc2)cc1` [GSK1398467] had a pKd of 8.01.

In turn, `O=C(Nc1n[nH]c2cc(-c3ccsc3)ccc12)C1CC1` [SB-732932] gave a pKd of 6.15.

The record behind these values is PMC5540273 (PLoS ONE, 2017).
